# Results as given in paper PMC7862700, “An all-to-all approach to the identification of sequence-specific readers for epigenetic DNA modifications on cytosine”.
# Tests used:
# Test in all cases: DAPPL (digital affinity profiling via proximity ligation, sequencing); 10 mM Tris-HCl pH 7.5, 50 mM NaCl, 1 mM DTT, 4% glycerol, room temperature, 30 min; GST-TFs on glutathione beads, 16-mer random dsDNA library, 0.1% formaldehyde crosslink after washing; high values mean tight binding
# FEV = biological target: T1, FEV (Homo sapiens, UniProt Q99581 1-238); details: protein: recombinant; tags: N-terminal GST; dsDNA, one strand shown
# T1 sequence: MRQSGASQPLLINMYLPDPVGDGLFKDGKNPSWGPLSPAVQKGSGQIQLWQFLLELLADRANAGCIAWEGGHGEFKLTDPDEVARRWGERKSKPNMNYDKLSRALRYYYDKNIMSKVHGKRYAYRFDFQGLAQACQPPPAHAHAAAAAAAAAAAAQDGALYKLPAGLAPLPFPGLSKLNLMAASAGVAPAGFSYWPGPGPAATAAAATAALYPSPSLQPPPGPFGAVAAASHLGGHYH
# Method in brief: (§1)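 The binding signal reported is, for every hexamer, its read frequency for a factor over its read frequency for the tag-only sample. Reads came from pools of yeast-expressed, GST-fused human transcription factors on glutathione beads, barcoded with DNA and mixed with that sample, which were incubated with 200 nmole of a random double-stranded 16-mer DNA library in Tris/NaCl/DTT/glycerol buffer at room temperature for 30 min. After washing, the pools were crosslinked with 0.1% formaldehyde, proximity-ligated with BsaI/T4 ligase for 1 h at 37 °C, PCR-amplified and sequenced on an Illumina NextSeq500.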
# ETV5 = ETV5 (Homo sapiens, UniProt P41161 1-510); details: protein: recombinant; tags: N-terminal GST; dsDNA, one strand shown
# Method in brief: as §1
# HSF1 = HSF1 (Homo sapiens, UniProt Q00613 1-529); details: protein: recombinant; tags: N-terminal GST; chain copies: 3; dsDNA, one strand shown
# Method in brief: as §1
# SPIC = biological target: T2, SPIC (Homo sapiens, UniProt Q8N5J4 1-248); details: protein: recombinant; tags: N-terminal GST; dsDNA, one strand shown
# T2 sequence: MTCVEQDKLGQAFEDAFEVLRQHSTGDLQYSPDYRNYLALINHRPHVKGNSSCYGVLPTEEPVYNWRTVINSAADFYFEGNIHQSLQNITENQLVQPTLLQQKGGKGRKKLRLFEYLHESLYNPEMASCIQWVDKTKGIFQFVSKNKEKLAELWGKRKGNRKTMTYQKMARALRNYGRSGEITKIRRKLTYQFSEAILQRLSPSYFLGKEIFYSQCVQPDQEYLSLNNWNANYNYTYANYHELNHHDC
# Method in brief: as §1
# ELF4 = ELF4 (Homo sapiens, UniProt Q99607 1-663); details: protein: recombinant; tags: N-terminal GST; dsDNA, one strand shown
# Method in brief: as §1
# ELK4 = biological target: T3, ELK4 (Homo sapiens, UniProt P28324-2 1-405); details: protein: recombinant; tags: N-terminal GST; dsDNA, one strand shown
# T3 sequence: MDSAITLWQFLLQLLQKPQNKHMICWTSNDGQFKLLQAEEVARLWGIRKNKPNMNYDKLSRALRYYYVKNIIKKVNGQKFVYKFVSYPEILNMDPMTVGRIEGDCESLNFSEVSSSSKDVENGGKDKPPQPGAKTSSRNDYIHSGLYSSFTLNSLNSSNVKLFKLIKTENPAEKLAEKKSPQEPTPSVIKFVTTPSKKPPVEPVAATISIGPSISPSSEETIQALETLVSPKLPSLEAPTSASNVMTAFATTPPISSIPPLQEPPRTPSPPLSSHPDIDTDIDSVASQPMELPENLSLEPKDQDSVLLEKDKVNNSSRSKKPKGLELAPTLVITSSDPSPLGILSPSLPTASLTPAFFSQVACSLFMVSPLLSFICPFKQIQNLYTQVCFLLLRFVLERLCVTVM
# Method in brief: as §1
# ETV2 = biological target: T4, ETV2 (Homo sapiens, UniProt O00321 1-342); details: protein: recombinant; tags: N-terminal GST; dsDNA, one strand shown
# T4 sequence: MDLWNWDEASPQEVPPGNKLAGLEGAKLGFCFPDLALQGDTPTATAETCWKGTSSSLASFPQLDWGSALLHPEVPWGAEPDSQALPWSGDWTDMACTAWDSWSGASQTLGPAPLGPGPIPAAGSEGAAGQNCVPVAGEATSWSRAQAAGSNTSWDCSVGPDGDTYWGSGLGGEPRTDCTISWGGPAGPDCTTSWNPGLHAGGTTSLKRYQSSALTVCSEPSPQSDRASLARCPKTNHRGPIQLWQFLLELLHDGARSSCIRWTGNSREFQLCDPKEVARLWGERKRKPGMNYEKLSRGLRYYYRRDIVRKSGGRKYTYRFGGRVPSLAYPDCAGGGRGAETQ
# Method in brief: as §1
# ELF3 = biological target: T5, ELF3 (Homo sapiens, UniProt P78545 1-371); details: protein: recombinant; tags: N-terminal GST; dsDNA, one strand shown
# T5 sequence: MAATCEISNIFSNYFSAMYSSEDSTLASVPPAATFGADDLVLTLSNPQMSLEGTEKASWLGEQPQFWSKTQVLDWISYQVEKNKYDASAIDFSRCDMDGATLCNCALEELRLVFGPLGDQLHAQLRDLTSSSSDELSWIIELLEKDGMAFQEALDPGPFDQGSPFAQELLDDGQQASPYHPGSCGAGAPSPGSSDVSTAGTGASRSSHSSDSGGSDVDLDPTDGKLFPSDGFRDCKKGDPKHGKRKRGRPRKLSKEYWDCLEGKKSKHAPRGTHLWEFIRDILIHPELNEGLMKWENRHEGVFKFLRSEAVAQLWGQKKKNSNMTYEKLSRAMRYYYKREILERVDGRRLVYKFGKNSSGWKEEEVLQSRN
# Method in brief: as §1
# CRX = CRX (Homo sapiens, UniProt O43186 1-299); details: protein: recombinant; tags: N-terminal GST; dsDNA, one strand shown
# Method in brief: as §1
# ETV1 = ETV1 (Homo sapiens, UniProt P50549 1-477); details: protein: recombinant; tags: N-terminal GST; dsDNA, one strand shown
# Method in brief: as §1
# ERF = biological target: T6, ERF (Homo sapiens, UniProt P50548 1-548); details: protein: recombinant; tags: N-terminal GST; dsDNA, one strand shown
# T6 sequence: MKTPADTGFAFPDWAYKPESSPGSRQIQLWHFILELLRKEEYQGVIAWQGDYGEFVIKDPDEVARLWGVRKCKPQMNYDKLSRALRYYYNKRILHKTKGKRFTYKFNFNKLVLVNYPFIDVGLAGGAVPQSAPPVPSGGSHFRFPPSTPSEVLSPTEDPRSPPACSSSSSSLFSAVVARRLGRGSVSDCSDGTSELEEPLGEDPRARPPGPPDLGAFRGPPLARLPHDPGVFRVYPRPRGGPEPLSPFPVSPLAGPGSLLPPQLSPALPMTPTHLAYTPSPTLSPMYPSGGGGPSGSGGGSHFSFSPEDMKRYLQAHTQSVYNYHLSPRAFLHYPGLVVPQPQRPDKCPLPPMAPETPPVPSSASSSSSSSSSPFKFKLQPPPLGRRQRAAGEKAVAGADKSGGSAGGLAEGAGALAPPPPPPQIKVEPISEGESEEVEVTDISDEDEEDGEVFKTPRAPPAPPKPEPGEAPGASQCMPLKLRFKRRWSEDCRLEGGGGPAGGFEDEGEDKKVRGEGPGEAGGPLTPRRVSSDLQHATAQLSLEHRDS
# Method in brief: as §1
# ETV3L = biological target: T7, ETV3L (Homo sapiens, UniProt Q6ZN32 1-361); details: protein: recombinant; tags: N-terminal GST; dsDNA, one strand shown
# T7 sequence: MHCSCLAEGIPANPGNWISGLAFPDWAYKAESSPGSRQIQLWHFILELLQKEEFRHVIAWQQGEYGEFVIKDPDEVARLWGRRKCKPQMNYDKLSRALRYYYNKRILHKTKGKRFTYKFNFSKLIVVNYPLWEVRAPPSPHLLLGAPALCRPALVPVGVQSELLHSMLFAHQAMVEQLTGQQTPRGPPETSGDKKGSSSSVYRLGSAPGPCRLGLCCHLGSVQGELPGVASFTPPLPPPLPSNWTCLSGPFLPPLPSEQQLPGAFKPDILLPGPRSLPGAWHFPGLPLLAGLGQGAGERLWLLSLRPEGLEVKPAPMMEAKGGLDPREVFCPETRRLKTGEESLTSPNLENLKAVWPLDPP
# Method in brief: as §1
# ETS2 = biological target: T8, ETS2 (Homo sapiens, UniProt P15036 1-469); details: protein: recombinant; tags: N-terminal GST; dsDNA, one strand shown
# T8 sequence: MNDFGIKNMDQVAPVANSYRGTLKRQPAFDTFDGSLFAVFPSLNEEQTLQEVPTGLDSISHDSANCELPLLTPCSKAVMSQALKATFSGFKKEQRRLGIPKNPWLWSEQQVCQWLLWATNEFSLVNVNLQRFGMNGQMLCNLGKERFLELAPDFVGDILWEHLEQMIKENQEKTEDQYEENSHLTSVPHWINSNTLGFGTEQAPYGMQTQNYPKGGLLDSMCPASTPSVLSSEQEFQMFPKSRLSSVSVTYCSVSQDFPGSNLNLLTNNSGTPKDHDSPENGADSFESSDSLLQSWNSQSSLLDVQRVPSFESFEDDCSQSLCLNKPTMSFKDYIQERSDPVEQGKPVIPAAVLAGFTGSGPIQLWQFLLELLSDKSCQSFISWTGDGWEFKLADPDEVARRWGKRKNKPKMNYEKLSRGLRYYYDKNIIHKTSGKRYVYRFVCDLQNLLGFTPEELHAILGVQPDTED
# Method in brief: as §1
# SPDEF = biological target: T9, SPDEF (Homo sapiens, UniProt O95238 1-335); details: protein: recombinant; tags: N-terminal GST; dsDNA, one strand shown
# T9 sequence: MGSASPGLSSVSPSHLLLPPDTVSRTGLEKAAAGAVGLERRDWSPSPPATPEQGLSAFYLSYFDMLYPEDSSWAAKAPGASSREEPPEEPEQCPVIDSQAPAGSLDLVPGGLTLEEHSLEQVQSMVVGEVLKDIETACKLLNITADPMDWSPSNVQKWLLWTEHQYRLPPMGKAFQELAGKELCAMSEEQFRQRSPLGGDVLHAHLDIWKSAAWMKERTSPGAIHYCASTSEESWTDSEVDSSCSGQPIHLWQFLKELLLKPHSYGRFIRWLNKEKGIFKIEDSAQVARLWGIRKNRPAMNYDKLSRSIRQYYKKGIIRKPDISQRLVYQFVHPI
# Method in brief: as §1
# ETV7 = biological target: T10, ETV7 (Homo sapiens, UniProt Q9Y603 1-341); details: protein: recombinant; tags: N-terminal GST; dsDNA, one strand shown
# T10 sequence: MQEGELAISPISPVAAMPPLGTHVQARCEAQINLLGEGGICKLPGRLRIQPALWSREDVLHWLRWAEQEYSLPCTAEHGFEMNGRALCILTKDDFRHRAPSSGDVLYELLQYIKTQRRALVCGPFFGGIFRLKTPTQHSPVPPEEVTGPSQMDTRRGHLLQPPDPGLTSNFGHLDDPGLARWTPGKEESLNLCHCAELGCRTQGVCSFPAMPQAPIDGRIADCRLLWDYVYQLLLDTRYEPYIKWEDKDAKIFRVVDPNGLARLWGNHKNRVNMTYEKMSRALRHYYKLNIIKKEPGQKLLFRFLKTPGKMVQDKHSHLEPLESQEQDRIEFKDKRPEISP
# Method in brief: as §1
# ELF5 = biological target: T11, ELF5 (Homo sapiens, UniProt Q9UKW6-2 1-255); details: protein: recombinant; tags: N-terminal GST; dsDNA, one strand shown
# T11 sequence: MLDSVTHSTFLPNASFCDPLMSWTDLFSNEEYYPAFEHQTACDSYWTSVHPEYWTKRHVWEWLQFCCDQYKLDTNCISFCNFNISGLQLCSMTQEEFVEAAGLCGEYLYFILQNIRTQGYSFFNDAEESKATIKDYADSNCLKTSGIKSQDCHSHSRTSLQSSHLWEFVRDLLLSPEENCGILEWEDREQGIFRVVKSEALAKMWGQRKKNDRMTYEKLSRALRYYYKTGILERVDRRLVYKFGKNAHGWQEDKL
# Method in brief: as §1
# ETV3 = biological target: T12, ETV3 (Homo sapiens, UniProt P41162-2 1-143); details: protein: recombinant; tags: N-terminal GST; dsDNA, one strand shown
# T12 sequence: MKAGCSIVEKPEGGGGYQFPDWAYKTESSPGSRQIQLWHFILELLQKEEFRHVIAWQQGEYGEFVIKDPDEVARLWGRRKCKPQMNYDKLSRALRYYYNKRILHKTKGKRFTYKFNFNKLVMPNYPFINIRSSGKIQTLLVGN
# Method in brief: as §1
# ETV6 = ETV6 (Homo sapiens, UniProt P41212 1-452); details: protein: recombinant; tags: N-terminal GST; dsDNA, one strand shown
# Method in brief: as §1
# Sequence of ETV1 (P50549 whole entry): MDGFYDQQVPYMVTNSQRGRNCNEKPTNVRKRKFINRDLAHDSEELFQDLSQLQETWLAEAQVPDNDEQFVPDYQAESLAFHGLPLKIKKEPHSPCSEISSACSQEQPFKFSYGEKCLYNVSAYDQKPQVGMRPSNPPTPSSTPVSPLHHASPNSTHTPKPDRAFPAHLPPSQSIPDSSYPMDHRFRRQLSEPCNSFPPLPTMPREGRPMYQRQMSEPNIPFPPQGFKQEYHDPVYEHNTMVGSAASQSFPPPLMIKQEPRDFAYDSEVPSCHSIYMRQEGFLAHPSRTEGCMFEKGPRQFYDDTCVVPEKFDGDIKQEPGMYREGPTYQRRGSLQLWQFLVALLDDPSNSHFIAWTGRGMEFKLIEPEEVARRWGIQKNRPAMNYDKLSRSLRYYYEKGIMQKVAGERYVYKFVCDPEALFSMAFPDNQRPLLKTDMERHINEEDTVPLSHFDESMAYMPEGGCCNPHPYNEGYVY
# Sequence of CRX (O43186 whole entry): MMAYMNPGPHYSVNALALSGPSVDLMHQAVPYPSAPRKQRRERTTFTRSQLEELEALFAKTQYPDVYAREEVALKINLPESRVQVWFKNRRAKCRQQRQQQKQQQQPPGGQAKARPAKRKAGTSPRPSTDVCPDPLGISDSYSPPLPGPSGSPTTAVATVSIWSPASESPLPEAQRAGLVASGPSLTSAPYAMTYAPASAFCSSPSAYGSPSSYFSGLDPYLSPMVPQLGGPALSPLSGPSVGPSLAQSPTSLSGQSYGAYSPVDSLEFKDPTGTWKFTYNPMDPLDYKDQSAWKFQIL
# Sequence of ELF4 (Q99607 whole entry): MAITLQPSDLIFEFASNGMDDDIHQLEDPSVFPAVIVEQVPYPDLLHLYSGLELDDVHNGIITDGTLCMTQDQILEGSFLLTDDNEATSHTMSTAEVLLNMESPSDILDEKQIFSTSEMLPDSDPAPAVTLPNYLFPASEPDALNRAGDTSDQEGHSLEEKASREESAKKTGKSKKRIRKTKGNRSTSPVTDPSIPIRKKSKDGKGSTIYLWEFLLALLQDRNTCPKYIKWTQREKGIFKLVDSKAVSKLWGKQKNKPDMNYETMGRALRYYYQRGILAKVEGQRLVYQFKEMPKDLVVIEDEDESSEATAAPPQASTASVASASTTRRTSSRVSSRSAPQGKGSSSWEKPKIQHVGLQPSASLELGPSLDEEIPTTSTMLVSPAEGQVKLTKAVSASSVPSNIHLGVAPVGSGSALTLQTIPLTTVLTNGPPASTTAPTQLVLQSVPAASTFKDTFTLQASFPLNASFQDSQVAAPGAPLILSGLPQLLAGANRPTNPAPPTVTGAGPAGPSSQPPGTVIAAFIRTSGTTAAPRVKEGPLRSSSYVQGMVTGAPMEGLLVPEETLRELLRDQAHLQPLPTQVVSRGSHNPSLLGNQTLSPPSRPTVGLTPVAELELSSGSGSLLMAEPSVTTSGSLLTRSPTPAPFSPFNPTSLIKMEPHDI
# Sequence of HSF1 (Q00613 whole entry): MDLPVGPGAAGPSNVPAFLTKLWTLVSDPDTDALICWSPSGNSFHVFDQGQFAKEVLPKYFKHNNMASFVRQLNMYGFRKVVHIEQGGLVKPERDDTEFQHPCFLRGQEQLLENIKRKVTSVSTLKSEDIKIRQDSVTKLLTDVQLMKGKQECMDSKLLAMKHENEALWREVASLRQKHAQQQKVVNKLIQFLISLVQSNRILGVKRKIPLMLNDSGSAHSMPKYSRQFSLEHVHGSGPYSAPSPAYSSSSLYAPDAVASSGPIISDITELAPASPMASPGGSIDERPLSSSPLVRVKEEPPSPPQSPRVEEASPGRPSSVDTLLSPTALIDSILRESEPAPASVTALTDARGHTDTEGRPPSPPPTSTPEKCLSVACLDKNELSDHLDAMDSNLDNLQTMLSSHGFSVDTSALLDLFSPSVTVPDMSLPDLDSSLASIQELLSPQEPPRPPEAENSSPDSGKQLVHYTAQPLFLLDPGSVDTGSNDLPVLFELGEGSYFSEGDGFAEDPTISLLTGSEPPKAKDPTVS
# Sequence of ETV5 (P41161 whole entry): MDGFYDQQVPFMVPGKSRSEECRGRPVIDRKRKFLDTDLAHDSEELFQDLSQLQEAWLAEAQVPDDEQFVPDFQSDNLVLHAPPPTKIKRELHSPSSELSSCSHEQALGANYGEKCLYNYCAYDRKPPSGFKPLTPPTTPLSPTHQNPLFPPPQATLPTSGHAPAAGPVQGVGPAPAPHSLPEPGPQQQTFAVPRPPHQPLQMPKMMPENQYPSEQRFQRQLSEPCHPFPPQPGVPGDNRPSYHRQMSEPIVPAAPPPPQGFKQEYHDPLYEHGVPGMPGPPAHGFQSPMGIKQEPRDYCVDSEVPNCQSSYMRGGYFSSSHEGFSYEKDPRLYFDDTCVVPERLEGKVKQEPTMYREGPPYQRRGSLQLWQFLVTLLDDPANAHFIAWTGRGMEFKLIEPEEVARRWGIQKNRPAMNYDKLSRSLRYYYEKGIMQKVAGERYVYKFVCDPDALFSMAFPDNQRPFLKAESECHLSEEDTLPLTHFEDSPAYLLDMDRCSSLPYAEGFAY
# Sequence of ETV6 (P41212 whole entry): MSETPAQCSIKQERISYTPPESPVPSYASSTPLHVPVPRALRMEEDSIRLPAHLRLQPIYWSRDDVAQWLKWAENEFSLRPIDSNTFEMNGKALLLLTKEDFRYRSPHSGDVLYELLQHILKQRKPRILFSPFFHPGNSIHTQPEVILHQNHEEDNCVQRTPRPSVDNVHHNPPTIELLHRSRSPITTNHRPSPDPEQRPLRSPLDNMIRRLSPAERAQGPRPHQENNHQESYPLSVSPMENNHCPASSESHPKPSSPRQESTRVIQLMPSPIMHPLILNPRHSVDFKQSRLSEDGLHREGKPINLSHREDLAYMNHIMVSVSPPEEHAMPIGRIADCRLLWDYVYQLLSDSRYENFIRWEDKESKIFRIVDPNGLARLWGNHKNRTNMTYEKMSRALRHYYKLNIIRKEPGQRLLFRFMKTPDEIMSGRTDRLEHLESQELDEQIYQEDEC
sequence,measurement,setting,value
CCTGAC,binding signal,FEV,"1.5 fold enrichment (6-mer frequency, TF over GST control)"
same,binding signal,ETV5,"1.71 fold enrichment (6-mer frequency, TF over GST control)"
same,binding signal,HSF1,"1.2 fold enrichment (6-mer frequency, TF over GST control)"
same,binding signal,SPIC,"1.3 fold enrichment (6-mer frequency, TF over GST control)"
same,binding signal,ELF4,"1.42 fold enrichment (6-mer frequency, TF over GST control)"
same,binding signal,ELK4,"1.5 fold enrichment (6-mer frequency, TF over GST control)"
same,binding signal,ETV2,"1.61 fold enrichment (6-mer frequency, TF over GST control)"
same,binding signal,ELF3,"1.7 fold enrichment (6-mer frequency, TF over GST control)"
same,binding signal,CRX,"1.11 fold enrichment (6-mer frequency, TF over GST control)"
same,binding signal,ETV1,"1.61 fold enrichment (6-mer frequency, TF over GST control)"
same,binding signal,ERF,"1.37 fold enrichment (6-mer frequency, TF over GST control)"
same,binding signal,ETV3L,"1.59 fold enrichment (6-mer frequency, TF over GST control)"
same,binding signal,ETS2,"1.56 fold enrichment (6-mer frequency, TF over GST control)"
same,binding signal,SPDEF,"1.51 fold enrichment (6-mer frequency, TF over GST control)"
same,binding signal,ETV7,"1.46 fold enrichment (6-mer frequency, TF over GST control)"
same,binding signal,ELF5,"1.63 fold enrichment (6-mer frequency, TF over GST control)"
same,binding signal,ETV3,"1.44 fold enrichment (6-mer frequency, TF over GST control)"
same,binding signal,ETV6,"1.6 fold enrichment (6-mer frequency, TF over GST control)"
